Hit rate of the full screen: of about 69,000 compounds, about 8,600 (12%) showed an effect of 50% or more. Only a selection was taken, and strong results are over-represented in it overall.
test system: Plasmodium berghei; test: Screen against P. berghei liver stage (PbLuc), transformed with Luciferase, at 10uM; assay type: functional, HepG2; conditions: tested at 10 uM

| Compound | INHIBITION |
| --- | --- |
| CC(C)NC1CCc2c(ccc(=O)n2CCN(C)C)C1 (stereo not drawn) | -33% |
| CS(=O)(=O)c1ccc(C(=O)NCCNc2ncccn2)cc1 | -5.07% |
| Cc1cccc(OCC(O)CN2CCN(c3nccs3)CC2)c1 (stereo not drawn) | 77.4% |
| Cc1csc(N2CCN(Cc3nnsc3Cl)CC2C)n1 (stereo not drawn) | 45.2% |
| CCOCC(=O)N1C[C@@H]2CC[C@H]1CN(C(=O)c1ccncc1)C2 | -30.7% |
| CN1CCN(C(=O)C2CCN(c3cccnn3)CC2)CC1 | -9.32% |
| Cc1nccn1-c1ncccc1NC(=O)CCOCC(C)C | 4.66% |
| CN(C)CC1CN(C(=O)Cc2ccccc2)Cc2nccn2C1 (stereo not drawn) | 31.6% |
| Cc1cc(Br)c(O)c(-c2nc(N3CCCCC3)sc2C)c1 | 64.9% |
| Cc1n[nH]c(SCC(=O)N[C@@H](C)C(N)=O)n1 | 4.41% |
| CNC(=O)c1nc(CC(=O)Nc2cccc(C(F)(F)F)c2)no1 | -2.61% |
| Cc1ccc(NC2CCN(C(=O)C(C(C)C)n3cncn3)CC2)nn1 (stereo not drawn) | 31.2% |
| CCOC1CC2(CCN(Cc3nccn3C)CC2)C1 | -11.6% |
| CNc1cc(C)nc(N2C[C@@H](C(=O)O)[C@H](C3CC3)C2)n1 | 38.6% |
| CN(Cc1ccccn1)C(=O)CNC(=O)N1CCc2ccccc2C1 | 21.2% |
| CC(C)(O)c1cn(C2CCN(C(=O)CCc3ccncc3)CC2)nn1 | 23.9% |
| CC(C)CCn1cc(C(C(=O)O)N2CCCN(C3CCCC3)CC2)cn1 (stereo not drawn) | 33.9% |
| CC(C)(C)c1nc(C(C)(C)NC(=O)C2CC(=O)N(CC3CC3)C2)no1 (stereo not drawn) | -17.6% |
| COCC1COCCC12CCN(S(=O)(=O)c1ccccc1C)CC2 (stereo not drawn) | 48.4% |
| O=c1[nH]c2c(c(=O)n1C1CCCCC1)CCC2Nc1ccc(Cl)cc1 (stereo not drawn) | 46.5% |
| COCCN1CCC(CN(CC2CCCO2)C(=O)COC)CC1 (stereo not drawn) | 26.8% |
| CN(C)C(=O)c1cccc(CN2CCOC(Cn3cncn3)C2)c1 (stereo not drawn) | 41.5% |

| Compound | INHIBITION |
| --- | --- |
| CCC(=O)N1CCC2(CC1)CC(CC(=O)N(C)C)c1ccc(F)cc12 (stereo not drawn) | 51.2% |
| CC(C)(O)CN1CCN(C(=O)c2cccc(CC#N)c2)CC1 | -9.76% |
| Cc1cc(C(=O)N2CCC3(C2)CN(c2ccsc2)C(=O)CN3C)[nH]n1 (stereo not drawn) | 46.2% |
| O=C(CN(Cc1cccnc1)CC1CCCO1)Nc1ccc(F)cc1 (stereo not drawn) | 21.6% |
| O=C(NCCc1cccc(Cl)c1)C1CCOCC1 | 27.7% |
| CN1CCC(Cc2cc(Nc3ncccn3)ncn2)CC1 | 62.6% |
| CCOCC(=O)N1Cc2[nH]nc(COCC3CC3)c2C1 | 2.4% |
| COCCN1CCCC1c1cccc2c1OCCO2 (stereo not drawn) | 59.4% |
| Cc1ccnc(NC(=O)c2[nH]nc(C(C)C)c2Br)c1 | 65% |
| CC(C)c1nc(CN(C)C(=O)CNC(N)=O)cs1 | 41.5% |
| Cc1ccccc1CN(CCN(C)C)Cc1ccc(C(=O)O)cc1 | -4.37% |
| COc1ccc(CN(C)c2ncc(S(N)(=O)=O)s2)c(OC)c1 | -28.2% |
| O=C1CO[C@@H]2CN(CC3CCOCC3)C[C@H]2N1CC1CC1 | 37.5% |
| CN1CCC2(CCCN(S(=O)(=O)c3ccc(-c4cnco4)s3)C2)C1 (stereo not drawn) | 37.3% |
| CN(C)C(=O)Cn1cc(C(=O)NCCc2cccc(Cl)c2Cl)nn1 | -8.4% |
| Cc1nn(C)c(C)c1CNC(=O)c1cc(NC(=O)C2CC2)n(C)n1 | 31.35% |
| Cc1ccc(CCC(=O)N2CCOCC2c2ncon2)c(C)c1 (stereo not drawn) | -56.7% |
| Cc1ccc(C(=O)N2CC[C@@H](N(C)C)[C@@H]2Cc2cnn(C)c2)cn1 | 15.9% |
| COCC(=O)N1CCCC1c1nccnc1Nc1nc(C)cs1 (stereo not drawn) | 39.7% |
| CC1(C)[C@@H]2CC=C(CN3CCCn4nc(CNS(C)(=O)=O)cc4C3)[C@H]1C2 | 25.7% |
| Cc1ccc(C)c(S(=O)(=O)CCN2CCc3c(ncn3C)C2)c1 | 19.4% |
| c1cc(CNCC2CNc3ccnn3C2)cc(N2CCCCC2)n1 (stereo not drawn) | 37% |

| Compound | INHIBITION |
| --- | --- |
| CNC(=O)[C@@H](CC(C)C)N1CCC[C@H]1C(=O)N(C)Cc1ccccc1 | 25.3% |
| O=C(NCc1nnc2n1CCCC2)c1cn(-c2ccccc2)nn1 | 36.4% |
| COc1ccc(-c2nnsc2C(=O)N2CCC(C(N)=O)CC2)cc1 | 90.4% |
| Cc1cccc(C(=O)N2CCn3cc(CN4CCCCC4)nc3C2)n1 | 49.7% |
| O=C(c1csc(-c2nnc[nH]2)n1)N1CCCCC1Cn1cccn1 (stereo not drawn) | 18.2% |
| CC(=O)N1CCN(CC=C(C)C)CC1 | 19.1% |
| CC(NCc1cccs1)c1ccc(OCc2nccn2C)cc1 (stereo not drawn) | 63.8% |
| Cc1cc(CN(C)CCC(O)c2ccccc2)no1 (stereo not drawn) | 30.3% |
| Cn1ccnc(Nc2ccc3c(c2)CCN3C(=O)c2ccoc2)c1=O | -21.6% |
| CCn1ncc2c1CN(C(=O)c1ccc3c(c1)OCO3)CC2COC (stereo not drawn) | 50.7% |
| CN1CCCN(C[C@@H]2CN(c3nc(C(N)=O)cs3)C[C@@H]2CO)CC1 | 20.3% |
| OC1CCN(c2ccnc3c(F)cc(Br)cc23)CC1 | 16.6% |
| Cc1cccc(N2CCOCC3(C2)CN(c2cnn(C)c2)C(=O)CO3)n1 (stereo not drawn) | 44.4% |
| CN(C)c1ncc(I)c(C2CCCN2S(C)(=O)=O)n1 (stereo not drawn) | 7.19% |
| Cc1ccc(CN2CC[C@@H](NS(C)(=O)=O)[C@@H]2Cc2ccncc2)o1 | -7.94% |
| CSc1ccccc1CN1C[C@@H]2CC[C@H]1CN(Cc1[nH]cnc1C)C2 | 60.3% |
| CC(C)n1ccnc1CN1C(=O)OC[C@@H]1c1ccccc1 | 42.6% |
| O=C1CC(N(C(=O)CCc2cc(F)ccc2F)C2CC2)C(=O)N1 (stereo not drawn) | 22.2% |
| Cc1nnc([C@H]2C[C@@H]3CCN(Cc4cc(C)on4)C[C@H]3O2)[nH]1 | 35.8% |
| CCc1nnc(CNC2CCN(c3ncnc4c(C)csc34)CC2)s1 | 61.3% |
| O=C(NC1CCCC1)c1nc(COc2ccc3c(c2)OCO3)no1 | 62.9% |
| CN(C)C(=O)CN1CCC2(COCc3cnc(-c4ccccc4)nc32)C1 (stereo not drawn) | 91% |

| Compound | INHIBITION |
| --- | --- |
| O=C(CN1CCOc2ccccc2C1)N1Cc2cnn(CCO)c2C1 | 71.5% |
| O=C(Cc1csc(-c2nnc[nH]2)n1)N1CCCC1Cn1cccn1 (stereo not drawn) | 39.5% |
| CS(=O)(=O)NC[C@H]1Cn2c(-c3ccc(F)cc3)cnc2CO1 | 51.7% |
| Cc1cc(SC(C)(C)C)ccc1NC(C)C(=O)NC(N)=O (stereo not drawn) | 65.7% |
| Fc1cccc(-c2cccc(N3CCC(NC4CCCOC4)CC3)c2)c1 (stereo not drawn) | 46.5% |
| Cc1ccc(C(=O)N2C[C@@H]3CCCO[C@@H]3[C@H](N3CCOCC3)C2)cn1 | 52.6% |
| Cc1ccc(CNC(C)c2nnc3n2CCCC3)o1 (stereo not drawn) | -4.48% |
| CCOC(=O)CCNC(=O)N1CCOC(Cc2cccc(OC)c2)C1 (stereo not drawn) | 53.7% |
| CC(=O)N1CCC(c2cncc(N3CCCCCC3)n2)CC1 | 17.4% |
| COC(=O)c1ccccc1NS(=O)(=O)c1c(C)nn(C)c1C | -7.93% |
| CC(C)NC(=O)c1ccn(COc2c(Cl)cccc2Cl)n1 | 35% |
| O=C(NCc1ccoc1)c1ccc(C2CCCN2CC2CCOCC2)s1 (stereo not drawn) | 22.7% |
| CCc1nc2n(n1)CC(NCc1nc(C)c(C)o1)CC2 (stereo not drawn) | 46.6% |
| Cc1ncsc1CN(C)C(=O)CC1CCOc2ccccc21 (stereo not drawn) | -1.35% |
| O=C(NCCc1ccncc1)c1cccc(S(=O)(=O)N[C@@H]2CCNC2)c1 | -16.1% |
| Cc1ccccc1NC(=O)N1CC[C@@H]2CN(C)S(=O)(=O)[C@@H]2CC1 | -6.05% |
| Cc1nc(CN(C)c2nccc(C(F)(F)F)n2)cs1 | 50.1% |
| CCC(NC(=O)c1cc(CC(C)C)nn1C)c1cccc(C)n1 (stereo not drawn) | 86.7% |
| CN1CCN([C@H]2CCN(C(=O)c3nn(C)cc3Cl)C[C@H]2CCCO)CC1 | 8.7% |
| CCc1nnc2n1CCN(C(=O)CN(C)C1CC1)C2 | 51.1% |
| Cn1nc(COc2cncnc2)c2c1CCN(Cc1ccco1)C2 | 63.5% |
| CC(C)n1cc(CN2CCCN(C(=O)C3CCCN3C)CC2)cn1 (stereo not drawn) | 26.4% |

| Compound | INHIBITION |
| --- | --- |
| COc1ccc(Oc2ncccc2NC(=O)N2CC[C@H](O)C2)cc1 | 16.3% |
| O=C(CC1CCN(c2ncnc3cccc(F)c23)CC1)N1CCCC1 | -18.5% |
| CN(Cc1ccnc2ccccc12)C1CCS(=O)(=O)C1 (stereo not drawn) | 45.2% |
| CSCC[C@@H](CO)Nc1ccc(-c2nc(C3CC3)no2)cn1 | 54.4% |
| COc1ccc(S(=O)(=O)N2CCC[C@@H]3CN(C(=O)C4CC4)C[C@@H]32)cc1F | 40.75% |
| Cn1cnnc1C1CCCN(C(=O)c2cc(Cl)c(Cl)n2C)C1 (stereo not drawn) | -10.1% |
| CC(=O)N1CCC2(C1)C(=O)N(CC1CC1)c1ccccc12 (stereo not drawn) | -19.6% |
| Cc1nn(C)c(C)c1C(C)NC(=O)Nc1cccnc1N1CCCC1 (stereo not drawn) | 11.6% |
| Cc1ccc2c(c1)C(N1CCOCC1)CC21CCNCC1 (stereo not drawn) | 38.5% |
| CCc1cc(N2CCCC(CC)(C(=O)O)C2)nc(N2CCOCC2)n1 (stereo not drawn) | 39.6% |
| Cc1cccc(C)c1Nc1noc2c1CN(C(=O)c1ccn(C)n1)CC2 | 30.35% |
| COc1cccc2ccc(CN3CCN(c4ncccc4C)CC3)nc12 | 61.1% |
| Cc1ccccc1NS(=O)(=O)c1cc2c(c(C(=O)O)c1)OCCO2 | 35.3% |
| CN1CCC2(CC1)C(=O)N(CC1CC1)c1ccccc12 | 14.1% |
| Cc1ccc(CN2C[C@@H]3CN(c4ncccn4)C[C@@H]3C2)cc1 | 40.8% |
| CCc1ccc(CN(C)Cc2nc(COc3ccccc3)no2)nc1 | 29.6% |
| Cn1cnc2c1C(COCC1CC1)CN(Cc1ccc3c(c1)OCO3)C2 (stereo not drawn) | 63.5% |
| COCCNC(=O)Cn1cc(OCc2ccc(F)cc2)c(=O)cc1C | 25.8% |
| Cn1nc2c(cc1=O)CN(Cc1coc(-c3ccc(F)cc3)n1)CC2 | -0.113% |
| CCc1nnc2n1CC(CNc1cnc3ccccc3n1)CC2 (stereo not drawn) | 27.6% |

Source: ChEMBL document CHEMBL4513216, “Probing the Open Global Health Chemical Diversity Library for Multistage-Active Starting Points for Next-Generation Antimalarials” (ACS Infect Dis, 2020)
